# From the antibiotic and cytotoxicity screens of Wong et al. (2023)
# In all, about 39,000 compounds went through this assay and about 500 (1.3%) were called active. Only a selection was taken, and actives are over-represented in it overall.
# System: S. aureus RN4220
# Assay: growth inhibition call (relative growth <= 0.2)
# Conditions: 50 µM
row,SMILES,growth inhibition call
1,CCn1cnc2c(=O)[nH][nH]c(=O)c21,inactive
2,COCC#Cc1ccc([C@H]2[C@@H](CO)N3C(=O)CN(C(=O)c4ccncc4)C[C@H]23)cc1,inactive
3,CC(C)NC(=O)Nc1ccc2c(c1)C(=O)N([C@H](C)CO)C[C@@H](C)[C@H](CN(C)C(=O)C1CCCCC1)OCCCC[C@H](C)O2,inactive
4,CCCCCCCCCCCCCCCC(=O)OCC(NC(=O)C(Cl)Cl)C(O)c1ccc([N+](=O)[O-])cc1 (stereo unspecified),inactive
5,COc1ccc2c3c([nH]c2c1)[C@H](CO)N(Cc1ccc(cc1)Cl)C[C@]13CCN(CC1)Cc1nccs1,inactive
6,Cc1cc(Cl)ccc1OCCN1CCN(C(=O)[C@H]2CC[C@@H](N)C2)CC1,inactive
7,CCOc1nc2cccc(C(=O)O[C@@H](C)OC(=O)OC3CCCCC3)c2n1Cc1ccc(-c2ccccc2-c2nn[nH]n2)cc1,active
8,CCOc1nc2cccc(C(=O)OC(C)OC(=O)OC3CCCCC3)c2n1Cc1ccc(-c2ccccc2-c2nnn[nH]2)cc1 (stereo unspecified),inactive
9,C[C@@H]1CCCCO[C@@H](CN(C)C(=O)c2ccccc2)[C@H](C)CN([C@@H](C)CO)C(=O)c2cc(NC(=O)Nc3cccc4ccccc34)ccc2O1,inactive
10,C[C@H]1CNC(=CC(=O)c2ccccc2)C(=O)N1,inactive
11,COc1ccc(CC(=O)c2ccc(O)cc2O)cc1,inactive
12,C[C@H](CO)N1C[C@H](C)[C@H](CN(C)Cc2ccc(Cl)c(Cl)c2)Oc2ccc(NC(=O)Nc3ccc(F)cc3)cc2CC1=O,inactive
13,c1ccc(Nc2nc3c(ccc4ccccc43)s2)cc1,inactive
14,Cc1ccc(S(=O)(=O)N(C)C[C@H]2Oc3ccc(NS(=O)(=O)c4ccccc4)cc3C(=O)N([C@@H](C)CO)C[C@@H]2C)cc1,inactive
15,O=C(C[C@@H]1CC[C@H]2NC[C@@H](O)COC[C@@H]2O1)NCCN1CCCC1,inactive
16,CO/N=C(\C(=O)N[C@@H]1C(=O)N2C(C(=O)O[C@@H](C)OC(C)=O)=C(COC(N)=O)CS[C@H]12)c1ccco1,inactive
17,COc1ccccc1CNC(=O)C[C@H]1CC[C@H]2[C@@H](COC[C@@H](O)CN2C(=O)Nc2ccc(Cl)cc2)O1,inactive
18,CN(CC(=O)Nc1ccc(F)cc1F)S(=O)(=O)c1ccc2c(c1)c(=O)n(C)c(=O)n2C,inactive
19,Cc1cc(-c2nnc(N)o2)nn1C,inactive
20,C[C@H]1CN([C@@H](C)CO)C(=O)c2cc(NC(=O)Nc3ccc(C(F)(F)F)cc3)ccc2O[C@@H]1CN(C)Cc1ccccc1,inactive
21,O=C(C[C@@H]1CC[C@H]2[C@@H](COC[C@H](O)CN2C(=O)Nc2ccc(Cl)c(Cl)c2)O1)NCc1ccncc1,active
22,C[C@@H]1CN([C@@H](C)CO)C(=O)c2cccc(NC(=O)Nc3ccc(C(F)(F)F)cc3)c2O[C@H]1CN(C)C(=O)Nc1ccc(F)cc1,active
23,O=C(C[C@@H]1CC[C@@H]2[C@H](COC[C@H](O)CN2C(=O)Nc2cccc(Cl)c2)O1)NCc1ccccc1F,inactive
24,O=C(C[C@@H]1C=C[C@@H](NC(=O)Nc2ccc3c(c2)OCO3)[C@H](CO)O1)NCCCN1CCOCC1,inactive
25,Cn1cnc(CCNC(=O)C[C@@H]2CC[C@@H]3[C@H](COC[C@@H](O)CN3C(=O)Nc3ccc(C(F)(F)F)cc3)O2)c1,inactive
26,O=c1[nH]c(=O)n([C@H]2C[C@H](O)[C@@H](CO)O2)cc1F,active

row,SMILES,growth inhibition call
1,Cc1cc(CN)cc(C)c1NC(=O)c1ccc(-c2cc(Cl)ccc2Cl)o1,active
2,Cc1noc(C)c1NC(=O)Nc1cccc2c1O[C@H](CN(C)S(=O)(=O)c1cn(C)cn1)[C@H](C)CN([C@@H](C)CO)C2=O,inactive
3,COC(=O)c1c(C)c2c(c(C)c1OC)OC(=O)c1c(C)c(Cl)c(OC)c(Cl)c1O2,inactive
4,CC(C)NC(=O)N(C)C[C@H]1Oc2ccc(NC(=O)Cc3ccccc3)cc2C(=O)N([C@H](C)CO)C[C@@H]1C,inactive
5,C[C@@H]1CN([C@@H](C)CO)C(=O)c2cc(NC(=O)CCC(F)(F)F)ccc2O[C@H]1CN(C)C(=O)Nc1ccc(C(F)(F)F)cc1,inactive
6,C[C@H]1CN([C@@H](C)CO)C(=O)Cc2cc(NC(=O)Nc3ccc(F)cc3)ccc2O[C@H]1CN(C)S(=O)(=O)c1cn(C)cn1,inactive
7,O=C(C[C@@H]1CC[C@H]2[C@@H](COC[C@H](O)CN2C(=O)Nc2ccc(Cl)c(Cl)c2)O1)NCc1ccc(Cl)c(Cl)c1,active
8,O=C(C[C@@H]1CC[C@H]2[C@@H](COC[C@@H](O)CN2S(=O)(=O)c2ccc(Cl)cc2)O1)NCC1CCCCC1,active
9,CCCCCCCCCCCCCCCC(=O)OC[C@H](NC(=O)C(Cl)Cl)[C@H](O)c1ccc([N+](=O)[O-])cc1,inactive
10,O=C(C[C@@H]1CC[C@H](NC(=O)CN2CCOCC2)[C@@H](CO)O1)NCCc1ccccc1,inactive
11,COc1ccc(S(=O)(=O)N(C)C[C@H]2OCCCC[C@H](C)Oc3ccc(NC(=O)CCC(F)(F)F)cc3C(=O)N([C@H](C)CO)C[C@H]2C)cc1,inactive
12,C[C@@H]1O[C@@H](O[C@@H]2[C@@H](O)[C@H](OCCc3ccc(O)c(O)c3)O[C@H](COC(=O)/C=C/c3ccc(O)c(O)c3)[C@H]2O)[C@H](O)[C@H](O)[C@H]1O,inactive
13,C[C@@H]1CN([C@H](C)CO)C(=O)c2cccc(NC(=O)CCCCCC(=O)Nc3ccccc3N)c2O[C@@H]1CN(C)Cc1ccc(-c2ccccc2)cc1,inactive
14,CC(C)C[C@@H]1NC(=O)[C@@H](C(C)C)NC(=O)[C@@H]2CCCN2C(=O)[C@@H](CC(=O)O)NC(=O)[C@@H](Cc2c[nH]c3ccccc23)NC1=O,inactive
15,COC1(NC(=O)C2SC(=C(C(N)=O)C(=O)O)S2)C(=O)N2C(C(=O)O)=C(CSc3nnnn3C)CSC21 (stereo unspecified),active
16,CCCCCCCCCCCCCCCC(=O)OC1C(SC)OC(C(NC(=O)C2CC(CCC)CN2C)C(C)Cl)C(O)C1O.Cl (stereo unspecified),inactive
17,COC1(NC(=O)CSCC#N)C(=O)N2C(C(=O)[O-])=C(CSc3nnnn3C)CSC21.[Na+] (stereo unspecified),active
18,C[C@@H]1CCCCO[C@@H](CN(C)Cc2ccncc2)[C@H](C)CN([C@H](C)CO)C(=O)c2cc(NC(=O)CCC(F)(F)F)ccc2O1,inactive
19,C[C@@H]1CN([C@@H](C)CO)C(=O)c2cccc(NC(=O)Nc3ccc(C(F)(F)F)cc3)c2O[C@H]1CN(C)C(=O)Nc1ccc2c(c1)OCO2,inactive
20,CC1c2cccc(O)c2C(=O)C2=C(O)C3(O)C(=O)C(C(N)=O)=C(O)C(N(C)C)C3C(O)C21.Cl (stereo unspecified),inactive
21,COc1ccc(NC(=O)N(C)C[C@@H]2OCCCC[C@@H](C)Oc3ccc(NS(=O)(=O)c4ccccc4)cc3C(=O)N([C@@H](C)CO)C[C@@H]2C)cc1,inactive
22,C[C@H](CO)N1C[C@H](C)[C@@H](CN(C)Cc2ccc(Oc3ccccc3)cc2)Oc2c(NC(=O)C3CC3)cccc2C1=O,inactive
23,Cc1ccc(CN2CCN(CCO)CC2)o1,inactive
24,Cc1ccc(OC(=O)N(C)C[C@H]2OCc3ccccc3-c3ccccc3C(=O)N([C@@H](C)CO)C[C@@H]2C)cc1,inactive
25,C[C@@H]1CN([C@H](C)CO)C(=O)c2cccc(NC(=O)c3cnccn3)c2O[C@H]1CN(C)Cc1ccc2c(c1)OCO2,inactive
26,CC=C(C(=CC)c1ccc(O)cc1)c1ccc(O)cc1,active

row,SMILES,growth inhibition call
1,O=C(O)c1ccccc1-c1ccco1,inactive
2,Cn1cnc(CCNC(=O)C[C@H]2CC[C@@H]3[C@H](COC[C@@H](O)CN3C(=O)Nc3ccc(Cl)cc3)O2)c1,inactive
3,CC(C)(Sc1ccc(CCN(CCCCC2CCCCC2)C(=O)NC2CCCCC2)cc1)C(=O)O,active
4,CC=Cc1ccc2n(c1=O)C[C@@H]1[C@@H](CO)[C@H](C(=O)NC3CCC3)N(S(C)(=O)=O)[C@H]21,inactive
5,COc1ccc(S(=O)(=O)N(C)C[C@@H]2Oc3ccc(NS(C)(=O)=O)cc3C(=O)N([C@H](C)CO)C[C@@H]2C)cc1,inactive
6,Nc1nnc(CC(=O)N2CCCCC2)o1,inactive
7,COc1ccc(NC(=O)N(C)C[C@@H]2Oc3ccc(NC(=O)CCN4CCOCC4)cc3C(=O)N([C@H](C)CO)C[C@H]2C)cc1,inactive
8,C[C@H]1CN([C@@H](C)CO)C(=O)c2c(c3ccccc3n2C)-c2ccccc2CO[C@@H]1CN(C)Cc1ccc(C(=O)O)cc1,inactive
9,O=C(N[C@H](c1ccc(Cl)cc1)c1cnccn1)C1CCN(Cc2ccc(Oc3ccccc3)cc2)CC1,active
10,CC(C)NC(=O)Nc1cccc2c1O[C@H](CN(C)S(=O)(=O)c1ccc(F)cc1)[C@H](C)CN([C@H](C)CO)C2=O,inactive
11,CCCNC(=O)c1cc2c(c(-c3cccc(-c4cccc(F)c4)c3)n1)[C@@H](CCO)N([S@](=O)C(C)(C)C)C2,inactive
12,C[C@@H]1CN([C@H](C)CO)C(=O)c2cc(NS(=O)(=O)c3ccc(F)cc3)ccc2O[C@H]1CN(C)S(=O)(=O)c1cccs1,inactive
13,C=C1C[C@]23CC[C@@H]4[C@@](C)(CCC[C@@]4(C)C(=O)O)[C@H]2CC[C@H]1C3,active
14,Cc1noc(C)c1S(=O)(=O)N(C)C[C@H]1Oc2ccc(NS(=O)(=O)c3ccccc3)cc2CC(=O)N([C@H](C)CO)C[C@@H]1C,inactive
15,CN(C(=O)CN(CCO)CC(=O)N(C)C(C)(C)Cc1ccccc1)C(C)(C)Cc1ccccc1,active
16,Cc1cccnc1[C@H](c1ccc(F)cc1)N(C)C(=O)C1CCN(CCn2cnc3c2c(=O)n(C)c(=O)n3C)CC1,inactive
17,C[C@H]1CN([C@@H](C)CO)C(=O)c2cc(NC(=O)C3CCCCC3)ccc2O[C@H]1CN(C)Cc1ccc(Cl)c(Cl)c1,inactive
18,COC(=O)CCc1ccc(OC)cc1O,inactive
19,COc1ccc(CN(C)C[C@@H]2Oc3c(NC(=O)c4ccc(-c5nccs5)cc4)cccc3C(=O)N([C@@H](C)CO)C[C@H]2C)cc1,inactive
20,COc1ccc(NC(=O)Nc2cccc3c2O[C@H](CN(C)S(C)(=O)=O)[C@H](C)CN([C@@H](C)CO)C3=O)cc1,inactive
21,C[C@@H]1CN([C@H](C)CO)C(=O)c2cccc(NC(=O)Nc3cccc4ccccc34)c2O[C@@H]1CN(C)C(=O)Nc1cccc2ccccc12,inactive
22,C#CCn1c(=O)c2c(OC)ccnc2n(C)c1=O,inactive
23,CN(CC(=O)O)S(=O)(=O)c1ccc(F)cc1,inactive
24,C[C@H](CO)N1C[C@H](C)[C@@H](CN(C)C(=O)Nc2cccc3ccccc23)Oc2ccc(NC(=O)Cn3cnnn3)cc2CC1=O,inactive
